# Shown are actives, neighbours in structure and some others; about 6.9% of the full set was active somewhere.
# KB-3-1 cytotox – qHTS assay for MDR1-selective chemotherapeutics: Primary screen using the parental adenocarcinoma cell KB-3-1; KB-3-1 viability, CellTiter-Glo ATP luminescence, 72 h; Potency, µM (highest dose often 46.1 µM), hits mostly cytotoxic; actives 1.4% (n = 400,000); AID 1347075, 2019; note: potency is the fitted concentration of half-maximal effect; % is set by controls: 0 for no effect and ±100 for the full control effect; nearly all actives have a fitted effect of over 60% in size
#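 Cytotoxicity in the drug-sensitive parental line KB-3-1 was scored as loss of CellTiter-Glo luminescence following 72 h incubation with compound. Values come from curve fitting of normalized concentration-response data.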
# SW480 rereplic – A quantitative high throughput screen for small molecules that induce DNA re-replication in SW480 colon adenocarcinoma cells | Potency, µM (doses to about 46.1 µM), for the others: at the highest dose re-replication activation, most hits filed as activators | actives 1.8% (n = 340,000) | AID 624297, 2012 | SW480 DNA re-replication, Hoechst DNA content imaging, 48 h; note: potency is the fitted concentration of half-maximal effect; % of control where 0% means no effect; nearly all actives have a fitted effect of over 55% in size
#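 First, 250 cells per well were seeded. Next, compound or vehicle (23 nL) was pinned in, plates sat 48 hr at 37 C. Finally Hoechst was added for 40 min before fluorescence scanning.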
# KB-V1 MDR tox – qHTS assay for MDR1-selective chemotherapeutics: Primary screen using the drug-selected MDR subline cells KB-V1; KB-V1 MDR cells viability, CellTiter-Glo, 72 h; AID 1347076, 2019; Potency, µM (titrated, usually from 46.1 µM), most hits filed as cytotoxic; actives 3.4% (n = 400,000); note: potency is the fitted concentration of half-maximal effect; % is set by controls: 0 for no effect and ±100 for the full control effect; nearly all actives have a fitted effect of over 60% in size
#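 Cytotoxicity via CellTiter-Glo luminescence after 72 h compound exposure at 37 degrees C. Cells: drug-selected KB-V1 line, DMEM phenol-red free plus 10% FBS. Compounds tested at multiple concentrations; normalized data fitted to concentration-effect curves.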
# Giardia kill – Small Molecules that selectively kill Giardia lamblia: qHTS. Giardia lamblia trophozoite viability. activity change, % at 7.66 µM, hits read low. actives 0.15% (n = 340,000). AID 540267, 2011; in the data active = activity change below about -80%; inconclusive = between about -30% and that limit;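 note: parasites exposed to compound for two days anaerobically before the ATP read; % is set by controls: 0 for no effect and ±100 for the full control effect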
#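 ATP-content bioluminescence gauges trophozoite survival. Cells (100/well) receive compound and incubate anaerobically for 48 hrs at 37 deg C; detection reagent follows for 15-30 min at room temperature.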
# S-ASM inh – Inhibitors of Secretory Acid Sphingomyelinase (S-ASM): qHTS; Sphingomyelin phosphodiesterase (Homo sapiens), P17405; AID 504937, 2011; actives 0.006% (n = 340,000); Potency, µM (highest dose often 57.5 µM), for the others: at the top dose activity change, negative = inhibition, most hits filed as inhibitors; placental ASM, HMU-PC fluorogenic substrate, 60 min; note: potency is the fitted concentration of half-maximal effect
# Target sequence (P17405 47-631 limits assumed): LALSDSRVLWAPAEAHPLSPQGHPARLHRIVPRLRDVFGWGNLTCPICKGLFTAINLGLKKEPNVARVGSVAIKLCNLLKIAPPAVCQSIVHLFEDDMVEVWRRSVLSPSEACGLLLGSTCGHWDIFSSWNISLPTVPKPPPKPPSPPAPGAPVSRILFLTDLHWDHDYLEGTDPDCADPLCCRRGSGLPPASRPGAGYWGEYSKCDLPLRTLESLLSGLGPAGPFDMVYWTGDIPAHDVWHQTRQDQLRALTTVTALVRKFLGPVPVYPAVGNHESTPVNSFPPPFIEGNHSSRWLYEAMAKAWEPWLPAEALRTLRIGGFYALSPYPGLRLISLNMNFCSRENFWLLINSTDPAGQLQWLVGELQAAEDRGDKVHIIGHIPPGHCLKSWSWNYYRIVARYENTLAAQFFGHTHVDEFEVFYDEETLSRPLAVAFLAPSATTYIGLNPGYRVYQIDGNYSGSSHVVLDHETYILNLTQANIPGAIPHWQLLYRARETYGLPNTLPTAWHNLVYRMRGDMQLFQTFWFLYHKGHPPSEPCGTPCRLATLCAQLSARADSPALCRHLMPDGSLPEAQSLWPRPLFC
#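 HMU-PC0 cleavage (9 uM final) by human placental ASM, 60 min at 37 °C following 10 min compound exposure at RT; stopped at pH 10, fluorescence Ex 386/Em 447 nm.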
# MCF10A rereplic – A quantitative high throughput screen for small molecules that induce DNA re-replication in MCF 10a normal breast cells; MCF 10A DNA re-replication, Hoechst nuclear intensity, 48 h; Potency, µM (doses to about 46.1 µM), for inactives: at the top dose activity, positive = re-replication, actives largely listed as activators; actives 2.9% (n = 350,000); note: potency is the fitted concentration of half-maximal effect; % of control where 0% means no effect; nearly all actives have a fitted effect of over 50% in size
# * marks the source's active call; other numbers are inactive results; i = inactive; ? = inconclusive; · = no result given; [ ] = another dose, or the depositor's remark. Unless noted, calls come from the whole dose curve; as a rule, active = well fitted curve in the direction sought with a large enough effect; inconclusive = small, poorly fitted or top-dose-only effect, or another doubt; inactive = no such curve, though single readings can be large; an effect the other way counts as inactive or inconclusive.
SMILES,KB-3-1 cytotox,SW480 rereplic,KB-V1 MDR tox,Giardia kill,S-ASM inh,MCF10A rereplic
CC(OC(=O)c1ccc(-c2ccc(O)cc2)cc1)C(=O)NC1CCCCC1C (configuration not stated),?,8%,16µM*,12,-4%,17%
COc1ccccc1C(CNC(=O)c1cccc(NS(=O)(=O)c2ccc(C)c(F)c2)c1)N1CCCC1 (configuration not stated),i,-7%,i,-1,6%,3%
Cc1ccc2[nH]c(=O)c(CN(Cc3cccs3)C(=S)NCc3ccco3)cc2c1,i,9%,18µM*,-23,-13%,13%
CN[C@H]1CCc2cc(OC)c(OC)c(OC)c2-c2ccc(OC)c(=O)cc21,0.029µM*,?,1.2µM*,-10,1%,?
CCc1nc2ccc(C(=O)NCc3ccc(OC)cc3)cn2c1N(CCC(C)C)CCN(C)C,i,·,i,·,·,·
Cc1ccc(SCC(=O)NC(=O)c2ccc(S(=O)(=O)N(C)C)cc2)cc1C,i,·,i,0,-5%,-1%
Cc1ccc(S(=O)(=O)N2c3ccccc3OCC2c2ccccc2)cc1 (configuration not stated),?,?,?,3,4%,16µM*
Clc1ccc2nc(-c3ccc(Br)s3)cn2c1,i,8%,18µM*,-16,-3%,11%
CCOC(=O)/C(=C\c1ccc(Cl)cc1)c1nc2sc(C)c(C)c2c(=O)[nH]1,?,?,?,-17,-5%,5.2µM*
COc1ccc(-c2cc(C)no2)cc1S(=O)(=O)NCc1cccs1,?,·,i,·,·,·
COc1ccc(CNC(=O)c2cccnc2)cc1,i,12%,i,-18,1%,-4%
CCCCN(CC)CCCNC(=O)c1nn(-c2ccc(OC)cc2)c(=O)c2c1c1ccccc1n2C,i,·,i,·,·,·
N#Cc1c(NC(=O)CSc2nnc(-c3ccccc3)o2)sc2c1CCCC2,i,9%,i,12,-2%,5.8µM*
CC1COc2ccccc2N1C(=O)c1ccc(Cl)cc1 (configuration not stated),i,-3%,i,-8,-3%,2%
COc1ccc2cc(C(C)C(=O)Nc3cccc(S(=O)(=O)N(C)C)c3)ccc2c1 (configuration not stated),21µM*,-5%,13µM*,1,-16%,?
CCc1ccc(NC(=O)c2sc3nc(C)c(Cl)c(C)c3c2NC(=O)c2ccccc2)cc1,i,·,i,·,·,·
COc1ccc(-n2cc(C(=O)c3cc(Cl)ccc3O)cc(C#N)c2=O)cc1,i,-6%,i,8,3%,19%
Cc1cc(=O)oc2cc(O)ccc12,i,-35%,i,?,i,-28%
CCOc1ccc(N2C(=O)/C(=C/c3cc(OC)c(OC)c(OC)c3)N(CC(=O)OC)C2=S)cc1,i,14%,?,8,-11%,23µM*
COc1ccc(NC(=O)c2cccc(Oc3ccccc3)c2)cn1,8.2µM*,?,?,8,-5%,?
COc1ccccc1CNC(=O)Nc1nnc(-c2ccncc2)s1,?,·,i,·,·,·
CC(=O)C1=C(c2cccc([N+](=O)[O-])c2)N(C(C)=O)n2c(C)nnc2S1,15µM*,?,i,-7,-3%,23µM*
CC(C)c1ccc(NC(=O)C2CCN(C(=O)[C@@H]3Cc4ccccc4CN3)CC2)cc1,i,18µM*,i,?,2%,?
